# Measurements reported in article PMC7862700, “An all-to-all approach to the identification of sequence-specific readers for epigenetic DNA modifications on cytosine”.
# How the values were obtained:
# Assay in all cases: DAPPL (digital affinity profiling via proximity ligation, sequencing); 10 mM Tris-HCl pH 7.5, 50 mM NaCl, 1 mM DTT, 4% glycerol, room temperature, 30 min; GST-TFs on glutathione beads, 16-mer random dsDNA library, 0.1% formaldehyde crosslink after washing; high values mean tight binding
# [1] = target: T1, FLI1 (Homo sapiens, UniProt Q01543 1-452); conditions: protein: recombinant; tags: N-terminal GST; dsDNA, one strand shown
# T1 sequence: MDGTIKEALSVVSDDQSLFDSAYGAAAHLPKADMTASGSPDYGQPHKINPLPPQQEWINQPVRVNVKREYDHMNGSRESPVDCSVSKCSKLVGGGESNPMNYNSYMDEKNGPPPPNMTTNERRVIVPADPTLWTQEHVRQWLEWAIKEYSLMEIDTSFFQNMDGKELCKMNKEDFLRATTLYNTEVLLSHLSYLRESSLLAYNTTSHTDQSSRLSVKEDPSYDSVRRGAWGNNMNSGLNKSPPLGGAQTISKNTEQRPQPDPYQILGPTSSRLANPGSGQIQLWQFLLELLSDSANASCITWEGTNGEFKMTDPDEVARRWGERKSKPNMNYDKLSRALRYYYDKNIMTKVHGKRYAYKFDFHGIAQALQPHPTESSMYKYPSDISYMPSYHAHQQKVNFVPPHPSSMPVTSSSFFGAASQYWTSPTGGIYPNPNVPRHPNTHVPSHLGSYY
# Method in brief: (§1)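 Beads coated with glutathione captured GST-fused human transcription factors that had been expressed in yeast, and the factors were then given DNA barcodes and pooled with a tag-only sample. The pools were incubated with 200 nmole of a random double-stranded 16-mer DNA library in Tris/NaCl/DTT/glycerol buffer for 30 min at room temperature, washed, crosslinked with 0.1% formaldehyde and proximity-ligated with BsaI/T4 ligase at 37 °C for 1 h. PCR amplification and Illumina NextSeq500 sequencing came last. Binding signal is each hexamer's read frequency for a factor divided by its frequency for the tag-only sample.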
# [2] = target: T2, ELK1 (Homo sapiens, UniProt P19419 1-428); conditions: protein: recombinant; tags: N-terminal GST; dsDNA, one strand shown
# T2 sequence: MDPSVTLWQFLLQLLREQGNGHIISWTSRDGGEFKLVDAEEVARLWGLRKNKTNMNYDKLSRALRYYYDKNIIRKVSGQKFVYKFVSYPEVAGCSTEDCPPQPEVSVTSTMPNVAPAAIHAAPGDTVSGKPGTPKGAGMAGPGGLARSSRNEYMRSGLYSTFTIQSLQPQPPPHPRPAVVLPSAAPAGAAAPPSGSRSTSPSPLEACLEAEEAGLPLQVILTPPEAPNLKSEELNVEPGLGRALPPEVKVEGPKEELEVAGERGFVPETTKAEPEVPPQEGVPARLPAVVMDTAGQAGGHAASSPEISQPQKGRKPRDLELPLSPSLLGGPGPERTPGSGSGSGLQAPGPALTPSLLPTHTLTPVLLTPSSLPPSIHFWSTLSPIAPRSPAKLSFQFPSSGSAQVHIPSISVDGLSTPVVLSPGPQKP
# Method in brief: as §1
# [3] = target: T3, GABPA (Homo sapiens, UniProt Q06546 1-454); conditions: protein: recombinant; tags: N-terminal GST; dsDNA, one strand shown
# T3 sequence: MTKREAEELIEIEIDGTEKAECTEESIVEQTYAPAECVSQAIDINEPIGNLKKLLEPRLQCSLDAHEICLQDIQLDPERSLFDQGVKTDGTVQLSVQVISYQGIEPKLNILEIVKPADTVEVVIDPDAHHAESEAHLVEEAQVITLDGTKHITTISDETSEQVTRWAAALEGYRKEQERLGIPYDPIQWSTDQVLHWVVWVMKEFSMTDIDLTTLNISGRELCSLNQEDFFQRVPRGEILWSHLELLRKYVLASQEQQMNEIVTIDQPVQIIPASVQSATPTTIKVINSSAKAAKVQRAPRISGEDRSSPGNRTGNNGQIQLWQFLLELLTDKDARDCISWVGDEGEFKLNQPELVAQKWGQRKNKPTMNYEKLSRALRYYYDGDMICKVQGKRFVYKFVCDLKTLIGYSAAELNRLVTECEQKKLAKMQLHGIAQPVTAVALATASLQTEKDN
# Method in brief: as §1
# [4] = target: T4, ERG (Homo sapiens, UniProt P11308 1-479); conditions: protein: recombinant; tags: N-terminal GST; dsDNA, one strand shown
# T4 sequence: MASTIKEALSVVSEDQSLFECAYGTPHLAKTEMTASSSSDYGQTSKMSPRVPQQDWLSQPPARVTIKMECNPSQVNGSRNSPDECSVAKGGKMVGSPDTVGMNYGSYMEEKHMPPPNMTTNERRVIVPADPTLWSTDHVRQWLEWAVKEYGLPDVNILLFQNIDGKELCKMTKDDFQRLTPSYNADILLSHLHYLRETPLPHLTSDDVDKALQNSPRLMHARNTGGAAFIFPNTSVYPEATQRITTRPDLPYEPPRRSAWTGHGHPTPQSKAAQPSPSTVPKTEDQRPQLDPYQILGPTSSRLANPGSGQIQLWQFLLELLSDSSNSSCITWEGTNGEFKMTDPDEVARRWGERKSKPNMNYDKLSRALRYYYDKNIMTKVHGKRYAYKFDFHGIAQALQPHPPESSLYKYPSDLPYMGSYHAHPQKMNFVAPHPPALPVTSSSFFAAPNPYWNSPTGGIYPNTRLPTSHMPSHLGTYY
# Method in brief: as §1
# [5] = target: ELF1 (Homo sapiens, UniProt P32519 1-619); conditions: protein: recombinant; tags: N-terminal GST; dsDNA, one strand shown
# Chain of ELF1 (P32519 whole entry): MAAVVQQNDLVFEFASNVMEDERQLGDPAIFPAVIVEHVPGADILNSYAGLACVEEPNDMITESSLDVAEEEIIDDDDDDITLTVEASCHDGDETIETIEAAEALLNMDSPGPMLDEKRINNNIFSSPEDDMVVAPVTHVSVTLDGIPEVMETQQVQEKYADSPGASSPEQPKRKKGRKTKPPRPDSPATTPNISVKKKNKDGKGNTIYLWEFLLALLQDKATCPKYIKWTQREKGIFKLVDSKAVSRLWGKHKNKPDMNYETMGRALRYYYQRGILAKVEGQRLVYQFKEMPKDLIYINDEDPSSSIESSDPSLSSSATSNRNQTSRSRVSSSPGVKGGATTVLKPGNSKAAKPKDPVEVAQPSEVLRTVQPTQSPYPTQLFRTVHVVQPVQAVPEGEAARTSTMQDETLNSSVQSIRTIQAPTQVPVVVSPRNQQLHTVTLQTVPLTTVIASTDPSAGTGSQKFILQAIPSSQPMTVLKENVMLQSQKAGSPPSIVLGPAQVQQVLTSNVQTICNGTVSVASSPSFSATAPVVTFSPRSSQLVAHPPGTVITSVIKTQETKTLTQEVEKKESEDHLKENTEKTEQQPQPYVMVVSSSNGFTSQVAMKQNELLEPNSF
# Method in brief: as §1
# [6] = target: T5, EHF (Homo sapiens, UniProt Q9NZC4 1-300); conditions: protein: recombinant; tags: N-terminal GST; dsDNA, one strand shown
# T5 sequence: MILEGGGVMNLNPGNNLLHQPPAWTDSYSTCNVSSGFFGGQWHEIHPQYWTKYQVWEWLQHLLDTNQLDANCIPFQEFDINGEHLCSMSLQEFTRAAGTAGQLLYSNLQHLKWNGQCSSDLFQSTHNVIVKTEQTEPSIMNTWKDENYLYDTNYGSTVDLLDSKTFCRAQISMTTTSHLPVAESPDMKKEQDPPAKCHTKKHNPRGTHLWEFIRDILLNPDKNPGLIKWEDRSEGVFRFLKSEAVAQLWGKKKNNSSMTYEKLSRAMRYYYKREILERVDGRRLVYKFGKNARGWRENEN
# Method in brief: as §1
# [7] = target: SPI1 (Homo sapiens, UniProt P17947 1-270); conditions: protein: recombinant; tags: N-terminal GST; dsDNA, one strand shown
# Method in brief: as §1
# [8] = target: SPIB (Homo sapiens, UniProt Q01892 1-262); conditions: protein: recombinant; tags: N-terminal GST; dsDNA, one strand shown
# Chain of SPIB (Q01892 whole entry): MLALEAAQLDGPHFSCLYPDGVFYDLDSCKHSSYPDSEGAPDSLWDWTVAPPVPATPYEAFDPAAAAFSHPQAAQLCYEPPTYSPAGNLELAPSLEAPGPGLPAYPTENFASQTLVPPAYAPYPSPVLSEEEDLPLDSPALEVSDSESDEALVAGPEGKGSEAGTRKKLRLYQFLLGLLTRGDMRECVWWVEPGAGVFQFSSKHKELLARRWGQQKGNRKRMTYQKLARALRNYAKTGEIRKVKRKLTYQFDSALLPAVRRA
# Method in brief: as §1
# [9] = target: T6, ELK3 (Homo sapiens, UniProt P41970 1-407); conditions: protein: recombinant; tags: N-terminal GST; dsDNA, one strand shown
# T6 sequence: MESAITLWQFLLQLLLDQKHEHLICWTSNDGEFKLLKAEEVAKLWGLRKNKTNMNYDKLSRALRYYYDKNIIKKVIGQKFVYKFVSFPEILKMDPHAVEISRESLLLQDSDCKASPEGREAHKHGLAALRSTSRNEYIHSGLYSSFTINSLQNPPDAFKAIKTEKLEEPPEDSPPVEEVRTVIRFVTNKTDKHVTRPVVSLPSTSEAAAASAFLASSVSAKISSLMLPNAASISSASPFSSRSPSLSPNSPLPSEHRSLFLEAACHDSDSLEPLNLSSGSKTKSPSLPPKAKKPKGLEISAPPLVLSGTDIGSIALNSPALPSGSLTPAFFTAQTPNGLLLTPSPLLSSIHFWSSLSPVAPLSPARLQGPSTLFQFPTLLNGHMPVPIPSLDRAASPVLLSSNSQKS
# Method in brief: as §1
# [10] = target: T7, FEV (Homo sapiens, UniProt Q99581 1-238); conditions: protein: recombinant; tags: N-terminal GST; dsDNA, one strand shown
# T7 sequence: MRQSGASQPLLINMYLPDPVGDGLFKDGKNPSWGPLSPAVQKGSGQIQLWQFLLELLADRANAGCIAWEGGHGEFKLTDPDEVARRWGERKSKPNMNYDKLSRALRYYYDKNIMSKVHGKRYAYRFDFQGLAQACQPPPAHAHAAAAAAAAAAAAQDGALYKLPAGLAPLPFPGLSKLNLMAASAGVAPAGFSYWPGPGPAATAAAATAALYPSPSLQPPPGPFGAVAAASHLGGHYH
# Method in brief: as §1
# [11] = target: ETV5 (Homo sapiens, UniProt P41161 1-510); conditions: protein: recombinant; tags: N-terminal GST; dsDNA, one strand shown
# Chain of ETV5 (P41161 whole entry): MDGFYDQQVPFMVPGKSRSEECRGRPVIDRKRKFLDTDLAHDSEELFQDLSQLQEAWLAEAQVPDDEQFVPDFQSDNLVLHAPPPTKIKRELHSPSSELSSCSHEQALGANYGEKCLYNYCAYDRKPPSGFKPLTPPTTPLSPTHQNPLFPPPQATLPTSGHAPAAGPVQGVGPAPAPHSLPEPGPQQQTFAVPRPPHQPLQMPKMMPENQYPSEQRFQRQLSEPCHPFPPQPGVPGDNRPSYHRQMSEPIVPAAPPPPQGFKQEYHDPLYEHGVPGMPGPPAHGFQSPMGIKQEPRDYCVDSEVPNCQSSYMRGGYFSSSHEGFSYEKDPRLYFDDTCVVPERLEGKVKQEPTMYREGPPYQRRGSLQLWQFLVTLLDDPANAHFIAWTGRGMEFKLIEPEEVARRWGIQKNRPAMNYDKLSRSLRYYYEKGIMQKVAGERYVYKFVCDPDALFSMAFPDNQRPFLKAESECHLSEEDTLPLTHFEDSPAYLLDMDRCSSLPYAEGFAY
# Method in brief: as §1
# [12] = target: HSF1 (Homo sapiens, UniProt Q00613 1-529); conditions: protein: recombinant; tags: N-terminal GST; chain copies: 3; dsDNA, one strand shown
# Chain of HSF1 (Q00613 whole entry): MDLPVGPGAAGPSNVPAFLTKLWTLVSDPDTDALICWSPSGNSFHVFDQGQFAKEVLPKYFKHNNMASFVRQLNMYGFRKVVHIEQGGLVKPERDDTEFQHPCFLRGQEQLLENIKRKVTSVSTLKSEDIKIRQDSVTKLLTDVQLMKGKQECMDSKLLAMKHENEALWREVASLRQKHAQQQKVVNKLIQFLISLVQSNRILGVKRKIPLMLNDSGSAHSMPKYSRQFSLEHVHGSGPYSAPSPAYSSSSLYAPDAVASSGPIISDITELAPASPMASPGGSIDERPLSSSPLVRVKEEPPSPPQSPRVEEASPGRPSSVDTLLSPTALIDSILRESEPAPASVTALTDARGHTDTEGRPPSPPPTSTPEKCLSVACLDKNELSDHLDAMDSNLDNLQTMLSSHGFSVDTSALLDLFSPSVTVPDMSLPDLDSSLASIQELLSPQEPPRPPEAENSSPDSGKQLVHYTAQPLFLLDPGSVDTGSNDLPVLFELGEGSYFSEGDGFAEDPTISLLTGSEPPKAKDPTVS
# Method in brief: as §1
# [13] = target: T8, SPIC (Homo sapiens, UniProt Q8N5J4 1-248); conditions: protein: recombinant; tags: N-terminal GST; dsDNA, one strand shown
# T8 sequence: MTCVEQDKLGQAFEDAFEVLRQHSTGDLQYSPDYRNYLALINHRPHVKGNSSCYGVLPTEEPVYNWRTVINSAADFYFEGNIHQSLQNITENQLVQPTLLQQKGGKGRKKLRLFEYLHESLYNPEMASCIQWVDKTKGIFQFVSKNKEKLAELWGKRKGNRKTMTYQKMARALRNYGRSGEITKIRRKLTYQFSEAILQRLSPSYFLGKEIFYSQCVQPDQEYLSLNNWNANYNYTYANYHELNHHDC
# Method in brief: as §1
# [14] = target: ELF4 (Homo sapiens, UniProt Q99607 1-663); conditions: protein: recombinant; tags: N-terminal GST; dsDNA, one strand shown
# Chain of ELF4 (Q99607 whole entry): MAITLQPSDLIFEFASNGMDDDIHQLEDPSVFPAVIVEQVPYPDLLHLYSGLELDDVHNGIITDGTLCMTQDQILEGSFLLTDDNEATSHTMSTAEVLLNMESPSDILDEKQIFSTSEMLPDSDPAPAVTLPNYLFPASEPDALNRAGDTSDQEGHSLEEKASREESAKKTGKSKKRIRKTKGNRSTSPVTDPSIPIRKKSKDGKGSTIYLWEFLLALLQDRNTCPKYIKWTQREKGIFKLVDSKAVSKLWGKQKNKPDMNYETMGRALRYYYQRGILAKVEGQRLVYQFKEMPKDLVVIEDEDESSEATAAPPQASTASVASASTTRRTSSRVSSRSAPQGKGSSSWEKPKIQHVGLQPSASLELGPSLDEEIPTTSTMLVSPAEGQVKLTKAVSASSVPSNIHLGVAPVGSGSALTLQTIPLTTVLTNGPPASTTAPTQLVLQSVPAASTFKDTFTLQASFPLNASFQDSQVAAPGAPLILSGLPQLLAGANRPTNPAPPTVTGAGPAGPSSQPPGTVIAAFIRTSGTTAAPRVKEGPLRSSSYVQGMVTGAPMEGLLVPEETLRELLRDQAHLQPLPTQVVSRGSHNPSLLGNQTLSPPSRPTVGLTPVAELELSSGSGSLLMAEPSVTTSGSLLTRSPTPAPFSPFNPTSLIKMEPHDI
# Method in brief: as §1
# [15] = target: T9, ELK4 (Homo sapiens, UniProt P28324-2 1-405); conditions: protein: recombinant; tags: N-terminal GST; dsDNA, one strand shown
# T9 sequence: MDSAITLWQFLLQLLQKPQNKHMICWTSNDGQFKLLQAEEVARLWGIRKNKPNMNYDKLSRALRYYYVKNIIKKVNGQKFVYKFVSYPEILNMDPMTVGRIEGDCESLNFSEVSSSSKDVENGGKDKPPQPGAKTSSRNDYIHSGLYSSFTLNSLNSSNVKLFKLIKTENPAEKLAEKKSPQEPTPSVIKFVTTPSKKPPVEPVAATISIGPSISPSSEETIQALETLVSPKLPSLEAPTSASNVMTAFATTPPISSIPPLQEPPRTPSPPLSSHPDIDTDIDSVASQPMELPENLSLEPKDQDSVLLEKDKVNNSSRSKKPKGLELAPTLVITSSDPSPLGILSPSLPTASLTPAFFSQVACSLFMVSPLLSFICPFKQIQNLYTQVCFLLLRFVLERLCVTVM
# Method in brief: as §1
# [16] = target: T10, ETV2 (Homo sapiens, UniProt O00321 1-342); conditions: protein: recombinant; tags: N-terminal GST; dsDNA, one strand shown
# T10 sequence: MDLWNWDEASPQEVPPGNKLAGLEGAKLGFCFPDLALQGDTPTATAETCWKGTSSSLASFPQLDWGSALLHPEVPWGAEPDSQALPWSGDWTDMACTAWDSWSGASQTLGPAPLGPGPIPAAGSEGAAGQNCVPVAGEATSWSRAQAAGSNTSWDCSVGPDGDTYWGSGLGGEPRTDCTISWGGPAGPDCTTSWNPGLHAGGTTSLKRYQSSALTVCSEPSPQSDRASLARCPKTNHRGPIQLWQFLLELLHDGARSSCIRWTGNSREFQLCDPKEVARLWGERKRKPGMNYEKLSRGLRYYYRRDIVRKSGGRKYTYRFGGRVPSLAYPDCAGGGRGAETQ
# Method in brief: as §1
# [17] = target: T11, ELF3 (Homo sapiens, UniProt P78545 1-371); conditions: protein: recombinant; tags: N-terminal GST; dsDNA, one strand shown
# T11 sequence: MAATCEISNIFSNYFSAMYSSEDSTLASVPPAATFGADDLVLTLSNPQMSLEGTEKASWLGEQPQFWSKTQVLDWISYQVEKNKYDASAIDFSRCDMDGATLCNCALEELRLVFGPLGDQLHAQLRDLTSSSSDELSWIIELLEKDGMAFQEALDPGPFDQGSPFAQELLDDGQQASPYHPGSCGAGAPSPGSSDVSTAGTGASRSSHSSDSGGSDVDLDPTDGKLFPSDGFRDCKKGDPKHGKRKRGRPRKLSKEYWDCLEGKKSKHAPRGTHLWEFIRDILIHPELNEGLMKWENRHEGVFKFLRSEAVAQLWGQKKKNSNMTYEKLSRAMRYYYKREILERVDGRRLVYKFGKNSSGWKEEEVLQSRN
# Method in brief: as §1
# [18] = target: CRX (Homo sapiens, UniProt O43186 1-299); conditions: protein: recombinant; tags: N-terminal GST; dsDNA, one strand shown
# Chain of CRX (O43186 whole entry): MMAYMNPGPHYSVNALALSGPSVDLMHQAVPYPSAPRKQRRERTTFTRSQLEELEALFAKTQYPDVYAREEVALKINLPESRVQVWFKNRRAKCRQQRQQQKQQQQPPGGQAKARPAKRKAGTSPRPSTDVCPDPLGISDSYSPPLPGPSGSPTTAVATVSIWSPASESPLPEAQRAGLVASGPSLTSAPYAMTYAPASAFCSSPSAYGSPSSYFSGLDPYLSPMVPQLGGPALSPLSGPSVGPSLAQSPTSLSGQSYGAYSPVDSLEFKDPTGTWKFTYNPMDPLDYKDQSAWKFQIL
# Method in brief: as §1
# [19] = target: ETV1 (Homo sapiens, UniProt P50549 1-477); conditions: protein: recombinant; tags: N-terminal GST; dsDNA, one strand shown
# Chain of ETV1 (P50549 whole entry): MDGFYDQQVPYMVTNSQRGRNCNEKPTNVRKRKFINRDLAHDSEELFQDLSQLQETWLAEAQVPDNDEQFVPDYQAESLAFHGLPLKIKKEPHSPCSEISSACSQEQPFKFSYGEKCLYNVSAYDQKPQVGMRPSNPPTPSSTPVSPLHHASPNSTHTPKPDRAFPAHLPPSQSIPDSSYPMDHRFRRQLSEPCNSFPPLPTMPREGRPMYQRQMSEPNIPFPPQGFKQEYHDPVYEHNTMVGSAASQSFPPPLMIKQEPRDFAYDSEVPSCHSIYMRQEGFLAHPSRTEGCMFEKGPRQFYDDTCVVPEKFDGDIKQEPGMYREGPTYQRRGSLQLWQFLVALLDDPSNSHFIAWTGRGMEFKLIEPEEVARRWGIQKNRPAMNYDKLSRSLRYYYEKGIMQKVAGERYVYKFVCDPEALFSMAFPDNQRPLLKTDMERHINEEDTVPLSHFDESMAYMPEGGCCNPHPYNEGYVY
# Method in brief: as §1
sequence,measurement,setting,value
TTAATT,binding signal,[1],"1.38 fold enrichment (6-mer frequency, TF over GST control)"
same,binding signal,[2],"1.34 fold enrichment (6-mer frequency, TF over GST control)"
same,binding signal,[3],"1.42 fold enrichment (6-mer frequency, TF over GST control)"
same,binding signal,[4],"1.32 fold enrichment (6-mer frequency, TF over GST control)"
same,binding signal,[5],"1.37 fold enrichment (6-mer frequency, TF over GST control)"
same,binding signal,[6],"1.39 fold enrichment (6-mer frequency, TF over GST control)"
same,binding signal,[7],"1.38 fold enrichment (6-mer frequency, TF over GST control)"
same,binding signal,[8],"1.36 fold enrichment (6-mer frequency, TF over GST control)"
same,binding signal,[9],"1.54 fold enrichment (6-mer frequency, TF over GST control)"
same,binding signal,[10],"1.31 fold enrichment (6-mer frequency, TF over GST control)"
same,binding signal,[11],"1.49 fold enrichment (6-mer frequency, TF over GST control)"
same,binding signal,[12],"2.23 fold enrichment (6-mer frequency, TF over GST control)"
same,binding signal,[13],"1.33 fold enrichment (6-mer frequency, TF over GST control)"
same,binding signal,[14],"1.33 fold enrichment (6-mer frequency, TF over GST control)"
same,binding signal,[15],"1.3 fold enrichment (6-mer frequency, TF over GST control)"
same,binding signal,[16],"1.43 fold enrichment (6-mer frequency, TF over GST control)"
same,binding signal,[17],"1.27 fold enrichment (6-mer frequency, TF over GST control)"
same,binding signal,[18],"3.46 fold enrichment (6-mer frequency, TF over GST control)"
same,binding signal,[19],"1.34 fold enrichment (6-mer frequency, TF over GST control)"
